Results filed as inconclusive are left out. Active and inactive are the calls of the source. Calls come from the whole dose curve; as a rule, active = well fitted inhibition curve with a large enough effect; inconclusive = small, poorly fitted or top-dose-only effect; inactive = no such curve, though single readings can be large or run the other way.

This assay in a line: Confirmation assay for measurement of the activity of small molecule inhibitors on Zika virus induced Caspase-3 activity in human astrocytoma cells. As to conditions: SNB-19 ZIKV-induced caspase-3/7, luminescence, 6 h; series mostly up to 46.1 µM. A digest of the protocol:
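SNB-19 astrocytoma cells pretreated with compound 1 h, then infected with ZIKV (2 FFU/cell) for 6 h at 37 C. Caspase-3/7 luminescence read; percent inhibition normalized to uninfected and infected wells.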
For the compound `Cc1ccc(C(=O)c2ccc(CC(=O)O)n2C)cc1`, the Potency result was “inactive”.
On to `Nc1ccc(-c2ccc3ccccc3n2)cc1`, for which the Potency is 6.9 µM (active).
Turning to `O=C(O)[C@@H](c1ccc(OCc2ccc3ccccc3n2)cc1)C1CCCC1`, the Potency is 13.8 µM (active).
For `CN(C)c1cc(NC(=O)CNC(C)(C)C)c(O)c2c1C[C@@H]1C[C@H]3[C@H](N(C)C)C(=O)C(C(N)=O)=C(O)[C@@]3(O)C(=O)C1=C2O` the value was “inactive”.
For `O=C(Nc1ncc([N+](=O)[O-])s1)c1cccs1` the value was 1.73 µM (active); for `COc1ccc(-c2cc(=O)c3c(O)cc(O)cc3o2)cc1O`, 13.8 µM (active); for `CC(C)c1ccc2oc3nc(N)c(C(=O)O)cc3c(=O)c2c1`, 1.95 µM (active).
Turning to `C[C@@H](N)c1ccc(C(=O)Nc2ccnc3[nH]ccc23)cc1`, the Potency entry was “inactive”.
Turning to `Cc1ccc2c(n1)Oc1ccc(C(C)C(=O)OCC(=O)N(C)C)cc1C2` (stereo not drawn), the Potency is 10.9 µM (active).
With `COc1ccc(CC2=NN3C([C@@H](CCc4ccccc4)[C@@H](C)O)=NC(C)C3C(=O)N2)cc1OC` (stereo partly drawn), the Potency entry was “inactive”.
On to `CC(C(=O)O)c1ccc(-c2ccccc2)c(F)c1` (stereo not drawn), for which the Potency entry was “inactive”.
As to `Cc1cccc(C#Cc2ccccc2)n1`, the Potency is 4.89 µM (active).
Take `Cc1ccc(O)c(N=Nc2ccccc2)n1`: the Potency was 5.48 µM (active).
Consider `CC(C(=O)O)c1ccc(C(=O)c2ccccc2)s1` (stereo not drawn), for which the Potency was 8.69 µM (active).
For `O=C(Nc1ccc(OC(F)(F)F)cc1)c1sccc1NCc1ccnc2ccccc12`, the Potency is 6.9 µM (active).
On to `CC[C@]1(O)C[C@H]2CN(CCc3c([nH]c4ccccc34)[C@@](C(=O)OC)(c3cc4c(cc3OC)N(C=O)[C@H]3[C@@](O)(C(=O)OC)[C@H](OC(C)=O)[C@]5(CC)C=CCN6CC[C@]43[C@@H]65)C2)C1`, for which the Potency entry is “inactive”.
As to `O=C(O)c1cccc(-c2noc(-c3ccccc3F)n2)c1`, the Potency is 3.46 µM (active).
Take `CC(C(=O)O)c1ccc2c(c1)[nH]c1ccc(Cl)cc12` (stereo not drawn): the Potency result is “inactive”.
In the case of `CC(O)=C(C#N)C(=O)Nc1ccc(C(F)(F)F)cc1`, the Potency was 0.869 µM (active).
`CCOC1OC(=O)C[C@H]1NC(=O)[C@@H]1CCCN1C(=O)[C@@H](NC(=O)c1ccc(N)c(Cl)c1)C(C)(C)C` (stereo partly drawn): the Potency entry is “inactive”.
For `C=C1C(=O)[C@@]23C(CC[C@@H]1[C@H]2O)[C@@]12CO[C@]3(O)[C@@H](O)[C@@H]1C(C)(C)CC[C@@H]2O` (stereo partly drawn) the value was “inactive”.
As for `CN(C)c1ccc(C(=C2C=CC(=[N+](C)C)C=C2)c2ccccc2)cc1`, the Potency result was “inactive”.
On to `O=C(Nc1ccc(C(=O)O)c(O)c1)c1ccccc1`, for which the Potency was 6.15 µM (active).
Turning to `CC(=NNC(=S)N1CCC1)c1ccccn1`, the Potency result is “inactive”.
`Nc1ccc2c(c1)CN1C(=O)c3ccccc3C1=N2`: the Potency is 3.37 µM (active).
For `CCCS(=O)c1ccc2nc(NC(=O)OC)[nH]c2c1` (stereo not drawn) the value was 21.8 µM (active); for `Nc1ncnc2c1ncn2[C@@H]1O[C@@H](CO)[C@H](O)[C@H]1O`, “inactive”.
As for `CCCCCCOc1ccccc1C(N)=O`, the Potency entry is “inactive”.
With `CCC(C(=O)O)c1ccc(N2Cc3ccccc3C2=O)cc1` (stereo not drawn), the Potency was 6.9 µM (active).
As to `O=C1NC(=O)C(=Cc2ccc(-c3ccc(F)cc3)o2)S1`, the Potency is 13.8 µM (active).
Turning to `c1ccc(CCNc2nc(-c3ccccc3)cs2)cc1`, the Potency is 15.5 µM (active).
Regarding `Oc1ccc(/C=C/c2cc(O)cc(O)c2)cc1`, the Potency was 13.8 µM (active).
Turning to `N[C@H](CSC(c1ccccc1)(c1ccccc1)c1ccccc1)C(=O)O`, the Potency entry is “inactive”.
On to `CCN1/C(=C/C=C/c2sc3ccccc3[n+]2CC)Sc2ccccc21`, for which the Potency entry is “inactive”.
As for `O=C(O)Cc1ccc(-c2ccccc2)cc1`, the Potency result was “inactive”.
Next, `O=C(O)[C@H](CC(=O)N1C[C@@H]2CCCC[C@H]2C1)Cc1ccccc1`: “inactive”.
`COc1cccc(-c2ccc(NC(=O)C3=C(C(=O)O)CCC3)c(F)c2)c1`: the Potency is 3.46 µM (active).
As to `O=C1C[C@@H](c2ccc(O)cc2)Oc2cc(O)cc(O)c21`, the Potency is 15.5 µM (active).

These data come from PubChem BioAssay AID1224853 (National Center for Advancing Translational Sciences (NCATS), 2016).
